# Most compounds without a hit are left out; they make up all but 4.7% or so of the library.
# ADAM10 inh = inhibits human ADAM10. O14672. recombinant ADAM10, EDANS/DABCYL FRET peptide cleavage, 3 h. inhibition, % at 7 µM. 370,000 tested, 0.62% active;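 active means inhibition above a per-campaign cutoff equal to the mean of compounds falling between control-based bounds plus 3 SD, cut at about 20% in these data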;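 further: 0% = DMSO wells while the 100% control is not disclosed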
# Target sequence (O14672 214-748 limits assumed): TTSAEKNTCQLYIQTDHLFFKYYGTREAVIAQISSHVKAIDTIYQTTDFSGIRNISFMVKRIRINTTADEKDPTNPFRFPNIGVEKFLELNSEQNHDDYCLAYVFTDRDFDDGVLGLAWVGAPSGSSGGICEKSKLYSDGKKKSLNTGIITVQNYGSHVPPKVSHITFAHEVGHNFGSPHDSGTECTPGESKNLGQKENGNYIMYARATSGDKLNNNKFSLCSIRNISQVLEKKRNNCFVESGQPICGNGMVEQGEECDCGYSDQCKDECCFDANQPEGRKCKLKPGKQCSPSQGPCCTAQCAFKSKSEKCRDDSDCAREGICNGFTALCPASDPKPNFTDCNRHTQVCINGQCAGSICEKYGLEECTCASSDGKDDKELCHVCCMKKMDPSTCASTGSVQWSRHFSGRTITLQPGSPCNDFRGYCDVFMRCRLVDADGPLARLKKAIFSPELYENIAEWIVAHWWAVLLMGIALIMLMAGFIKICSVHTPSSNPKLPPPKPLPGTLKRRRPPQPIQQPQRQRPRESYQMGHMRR
# KLK7 zymogen act = activators of human kallikrein-7 zymogen. purified proKLK7, EDANS-DABCYL substrate fluorescence; 100% is mature enzyme control, 0% vehicle. activation, % at 7 µM. 370,000 tested, 0.9% active. AID 652039;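 active means activation above the mean of all tested compounds plus 3 SD, computed per campaign excluding outliers beyond control limits, cut at about 13% in these data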
# ADAM17 inh = inhibits human ADAM17. P78536. recombinant ADAM17, EDANS/DABCYL FRET peptide cleavage. inhibition, % at 6.95 µM. 370,000 tested, 0.83% active. AID 720648;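 active means inhibition above the mean of compounds lying between control limits plus 3 SD, set per campaign, cut at about 8.5% in these data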;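 further: 0% = DMSO-only wells as the low control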
# DSG3 Ab inh = human desmoglein-3 autoantibody binding inhibition. DSG3-coupled beads, scFv-anti-DSG3-GFP binding, flow cytometry; stronger effect = lower value. binding (percent of control), % at 10 µM. 310,000 tested, 0.48% active. AID 588358;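 active means binding more than 3 SD below its plate's average and above zero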;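 further: hits lower antibody fragment binding to DSG3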
# rCAG binder = molecules binding r(CAG) RNA repeats | 370,000 tested, 1.3% active | r(CAG) RNA repeat, TO-PRO-1 dye displacement fluorescence | inhibition, % at 3 µM;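 active means inhibition above the plate cutoff, the mean of all test compounds on that plate plus 3 SD, cut at about 35% in these data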;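 further: 0% = DMSO alone and 100% = 100 µM mitoxantrone as full dye displacement; higher means more dye released from RNA so lower well fluorescence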
# MPTP block = permeability transition pore inhibition | AID 602449 | inhibition, % at 10 µM | 360,000 tested, 1.4% active | isolated mouse mitochondria, Ca2+ swelling absorbance, 30 min;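 active means inhibition of 50% or more, scaled per plate between neutral and stimulator controls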;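 further: 0% = DMSO wells given calcium and 100% = 1 mM EGTA wells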
# proKLK7 act conf = proKLK7 activation, confirmation; shares compounds with KLK7 zymogen act; activation, % at 7 µM; AID 686949; purified proKLK7, EDANS-DABCYL substrate fluorescence; scaled: vehicle 0, mature enzyme 100; 3,200 tested, 68% active;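 active means activation, as change over the incubation, above the mean of all tested compounds plus 3 SD, cut at about 13% in these data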
# EDANS-DABCYL int = optically interferes with EDANS-DABCYL signal, flagging KLK7 hits | EDANS-DABCYL substrate fluorescence interference, no enzyme, 4 h; solvent 0%, active enzyme control 100% | activation, % at 7 µM | 3,200 tested, 80% active | shares compounds with KLK7 zymogen act | AID 686952;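 active means activation above the all-compound mean plus 3 SD, ignoring values outside control-based bounds, cut at about 4.8% in these data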;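 further: value is the 4 h activation minus the activation read at time zero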
# Starred values were filed as active, the others as inactive; i = inactive; · = not tested or not shown.
SMILES,ADAM10 inh,KLK7 zymogen act,ADAM17 inh,DSG3 Ab inh,rCAG binder,MPTP block,proKLK7 act conf,EDANS-DABCYL int
COc1ccc([N+](=O)[O-])cc1NS(=O)(=O)c1cc(C(=O)NCc2cccnc2)ccc1Cl,-15,0,0,115,13,-1,·,·
CCOc1ccc(CCNC(=O)COC(=O)c2[nH]c(C)c(C(C)=O)c2C)cc1OCC,-14,1,2,98,2,1,·,·
COCCCn1c(C(=O)NCCN2CCOCC2)cc2c(=O)n3ccccc3nc21,i,83*,i,104,-3,0,72*,75*
COc1ccc(-c2cc(C(=O)OCC(=O)N3CCOCC3)c3ccccc3n2)cc1,-263,59*,-94,93,0,1,144*,141*
COc1cccc(/C=C/C(=O)Nc2ccc(C(=O)Nc3cccc(S(N)(=O)=O)c3)cc2)c1OC,-391,77*,-172,113,10,1,79*,83*
COc1cccc(-c2nn(-c3ccc(C)cc3)cc2C(=O)N(C)CC(=O)Nc2cccc(F)c2)c1,20,0,8,97,9,0,·,·
CCCCCC(=O)NC1CCCCN(C)C1=O (centres undefined),2,-1,0,·,2,·,·,·
COc1cc2ccccc2nn1,-127,23*,-54,102,-3,2,33*,39*
COC(=O)c1nc2ccc(N3CCOCC3)cc2c(C)c1C(=O)OC,-36,22*,-13,·,-4,1,2,25*
Cc1ccc(CNC(=O)[C@@H](Cc2ccccc2)NC(=O)[C@H]2O[C@@H](n3ccc(N)nc3=O)[C@H](O)[C@@H]2O)o1,-9,1,-6,·,5,·,·,·
CCCNC(=S)Nc1ccccc1,3,0,-4,89,-3,-1,·,·
CC(=O)Oc1cc(OC(C)=O)c2c(C)cc(=O)oc2c1,i,50*,i,101,4,-2,550*,534*
CNC(=S)NNC(=O)c1sc(-c2cc(C)on2)nc1C,-64,21*,-27,88,2,2,34*,37*
Cc1ccccc1NC(=O)c1cccc(C(F)(F)F)c1,7,0,2,99,0,1,·,·
CCC(NC(=O)OC(C)(C)C)C(=O)Oc1ccc2c3c(c(=O)oc2c1)CCC3 (centres undefined),i,107*,i,98,-7,3,664*,670*
CCN(CC)CCNc1cc(C)c(C#N)c2nc3ccccc3n12,i,132*,i,119,-2,-1,10,5.4*
CC1CN(Cc2cc(=O)oc3cc(O)ccc23)CC(C)O1 (centres undefined),i,46*,i,96,-2,-2,67*,67*
COc1cccc2[nH]c3c(=O)n(CCN(C)C)cnc3c12,i,49*,-286,96,3,-4,15*,14*
N=c1c(C(=O)NCCN2CCOCC2)cc2c(=O)n3ccccc3nc2n1CCc1ccccc1,i,24*,-349,103,3,-2,8,11*
S=c1nc(NCCc2ccccc2Cl)c2ccccc2[nH]1,-1,0,0,100,4,2,·,·
COc1cccc(C(=O)Nc2cc(-c3cn4cccnc4n3)ccc2C)c1,i,31*,i,103,4,0,12,-2
O=c1ccc(=O)n(-c2ccccc2)[nH]1,1,0,-1,110,2,2,·,·
CCNC(=S)N/N=C/c1cn(Cc2ccc(F)cc2)c2ccccc12,8,-5,4,101,8,8,·,·
Cc1cccc2cc3c(N)c(C(=O)Nc4ccc(N5CCOCC5)cc4)sc3nc12,0,0,-2,90,5,8,·,·
COC(=O)N1C[C@H](OCc2ccc3c(c2)OCO3)[C@H]2C[C@@H]1c1ccccc1O2,-11,1,-2,·,1,·,·,·
SMILES,ADAM10 inh,KLK7 zymogen act,ADAM17 inh,DSG3 Ab inh,rCAG binder,MPTP block,proKLK7 act conf,EDANS-DABCYL int
CCn1cc(-c2ccnc3cc(C(=O)O)nn23)c(C)n1,i,27*,-464,102,2,-2,73*,75*
COC(=O)[C@]12C[C@H](CC(=O)NCc3ccc(C)o3)C(=O)N(CCc3ccc(OC)c(OC)c3)C1=C[C@H](C(C)(C)C)O[C@@H]2C,8,0,3,·,3,·,·,·
CCN1CCSc2ccc(C(=O)NCc3cccc(F)c3)cc21,i,16*,-437,96,6,0,-56,-36
O=S(=O)(c1ccc(Br)s1)N1CCC(c2nc3ccccc3o2)CC1,-8,0,1,·,6,·,·,·
Cc1ccc(C(=O)OCC(=O)N2CCCCCC2)c(O)c1,-13,0,-3,108,0,0,·,·
COc1ccc2c(c1)c(=O)oc1cc(O)ccc12,-170,-4,-46,103,3,2,·,·
CCN(CC)CCNS(=O)(=O)c1ccc2c3c(cccc13)C(=O)N2,i,100*,-377,94,2,0,58*,70*
CNC(=S)NNC(=O)c1cccc(N(C)C)c1,-36,14*,-10,98,0,-4,13*,12*
O=C(Nc1ccc2c(c1)CCC2)C1CCN(c2c3c(nc4ncnn24)CCC3)CC1,1,0,0,97,-5,4,·,·
CSc1nc(N2CCOCC2)nc2ccc(C)cc12,i,35*,-279,103,-4,-1,-31,-43
CCc1c(C)c(C#N)c2nc3ccccc3n2c1N(C)C,-6,1,-6,82,0,2,·,·
CCc1cc(=O)oc2c(C)c(O)c(CN(C)C)cc12,i,65*,i,98,-2,-2,58*,67*
O=c1cc(CN2CCN(Cc3ccccc3)CC2)c2ccc(O)cc2o1,i,71*,i,101,0,-1,65*,72*
